Assay outcomes as filed in PubChem BioAssay.
Neddyl block = cullin neddylation inhibition; TR-FRET cullin neddylation, biochemical; inhibition, % at 25 µM; hit rate 0.58% among 360,000; in the data active means inhibition above about 36%
GRK2 aptamer HTS = human GRK2 inhibition via aptamer displacement. inhibition of aptamer binding, % at 10 µM. hit rate 0.59% among 330,000. bead flow cytometry, FAM-aptamer displacement from GRK2. AID 488847;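 active means inhibition of aptamer binding above 40%, roughly 3 SD of noise, on plates passing a quality check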;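 further: median bead fluorescence of bound FAM aptamer so fluorescent compounds give negative values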
H9c2 protect = protects H9c2 cardiomyocytes from peroxide injury. H2O2 injury protection, ATPLite, 2 h. protection from H2O2 cell death, % at 20 µM. hit rate 0.63% among 360,000. AID 588492;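 active means compounds giving at least 50% protection of heart cells from peroxide-induced death in the single-dose screen, raw or plate-pattern-corrected value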
HDAC3 inhib = inhibitors of human histone deacetylase 3; hit rate 0.15% among 320,000; O15379; AID 2718; inhibition, % at 8.3 µM; recombinant HDAC3, fluorogenic peptide/trypsin coupled, fluorescence; in the data active means inhibition above about 26%, passing the limit was not always enough
Target sequence (O15379 whole entry, looked up): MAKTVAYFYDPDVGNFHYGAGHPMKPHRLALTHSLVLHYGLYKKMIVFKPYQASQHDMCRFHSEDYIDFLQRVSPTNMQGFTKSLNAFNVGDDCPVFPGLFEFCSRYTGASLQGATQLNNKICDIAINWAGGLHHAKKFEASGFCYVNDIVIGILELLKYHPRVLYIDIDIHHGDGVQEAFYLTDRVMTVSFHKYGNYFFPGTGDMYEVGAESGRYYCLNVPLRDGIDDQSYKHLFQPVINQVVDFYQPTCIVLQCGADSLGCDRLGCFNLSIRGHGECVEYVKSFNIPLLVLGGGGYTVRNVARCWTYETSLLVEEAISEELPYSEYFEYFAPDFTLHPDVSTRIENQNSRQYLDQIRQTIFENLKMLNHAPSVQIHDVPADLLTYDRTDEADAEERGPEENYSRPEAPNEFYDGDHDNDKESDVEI
GRK2 CP1 = human GRK2 inhibition confirmation, cherry pick 1. hit rate 4% among 2,000. bead-bound GRK2, FAM-aptamer displacement, flow cytometry. AID 504451. aptamer displacement, % at 10 µM. shares compounds with GRK2 aptamer HTS;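 active means aptamer displacement above 40%, near three times the noise of non-fluorescent compounds, on plates passing quality checks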;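 further: negative values mostly reflect intrinsic compound fluorescence rather than true enhancement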
Aptamer quench 1 = fluorescent aptamer quenching in GRK2 counter-screen dose response; fluorescence change (kMESF span), kMESF (test concentration not listed); shares compounds with GRK2 aptamer HTS; Fluorescent RNA aptamer beads, flow cytometry; hits give high values; 110 tested, under 10 active;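 active means compounds whose bead fluorescence drops by more than 37 kMESF across the dose range, marking them as dye quenchers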
FAM quench CP1 = quenches fluorescent RNA aptamer, GRK2 hit artifact; shares compounds with GRK2 aptamer HTS; Carboxyfluorescein RNA aptamer on beads, flow cytometry quenching; hits give low values; fluorescence response (% of DMSO), % at 10 µM; 2,000 tested, under 10 active; AID 504580;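 active means compounds that quench the bead-bound fluorescent RNA probe, cutting fluorescence to under half of the solvent control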;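 further: counterscreen run without GRK2 so only probe quenching by compound is measured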
GRK2 CP2 = human GRK2 inhibition confirmation, cherry pick 2; shares compounds with GRK2 aptamer HTS; bead-bound GRK2, FAM-aptamer displacement, flow cytometry; inhibition of aptamer binding, % at 10 µM; 360 tested, under 10 active;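 active means inhibition of aptamer binding above 40%, about triple the noise seen with nonglowing compounds, on plates passing quality control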;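 further: negative values mostly come from compounds that fluoresce themselves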
FAM quench CP2 = quenches fluorescent RNA aptamer, GRK2 hit artifact; shares compounds with GRK2 aptamer HTS; fluorescence response vs DMSO, % at 10 µM; 360 tested, under 10 active; carboxyfluorescein RNA aptamer beads, flow cytometry quenching; hits give low values;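 active means response vs DMSO under 50%, meaning signal dropped by over half, treated as fluorescence quencher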;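 further: labelled aptamer on streptavidin beads without GRK2 as a quench counter-screen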
Each line names hits and unclear results; the compound was inactive in the other large screens (follow-up assays come after a bar, where shown). Hits are enriched below; roughly 1.8% of the tested compounds scored in any of these assays.

CNC(=O)c1[nH]cnc1C(=O)Nc1ccc(C)cc1	none
COc1cccc(NC(=O)COc2ccc(C)cc2)c1	none
Cn1c(SCc2cccc(F)c2)nnc1-c1ccccn1	GRK2 aptamer HTS 58 | GRK2 CP1 inactive | FAM quench CP1 inactive
COCc1nnc(NC(=O)CCCOc2ccccc2)s1	none
COC(=O)C1=C[C@@H](C(=O)OC)[C@@H]2C3=C(C(=O)[C@@]2(C)NC(=O)c2ccccc2)[C@H](C)n2c(=O)n(C)c(=O)n2[C@@H]3C1	none
O=C(c1cccc(S(=O)(=O)N2CCc3ccccc32)c1)N1CCN(c2ccccn2)CC1	none | GRK2 CP1 inactive | FAM quench CP1 inactive
CC1(C(=O)NS(=O)(=O)C2CC2)CCN(C(=O)c2ccc3c(c2)OCO3)C1 (stereo not drawn)	none (no result: GRK2 aptamer HTS, HDAC3 inhib)
Cc1cccc(CN2CCN(Cc3ccc4nonc4c3)CC2CCO)n1 (stereo not drawn)	GRK2 aptamer HTS 41.0 | GRK2 CP1 inactive | FAM quench CP1 inactive
CC1CN(C(=O)c2cccc(C(=O)N3CC(C)OC(C)C3)c2)CC(C)O1 (stereo not drawn)	none
Cc1cccc(NC(=O)CCS(=O)(=O)c2ccccc2)n1	none | GRK2 CP1 inactive | FAM quench CP1 inactive
Cc1ccc(NC(=O)c2oc3ccc(S(=O)(=O)N4CCOCC4)cc3c2C)cc1C	none (not shown: Neddyl block)
COc1cccc(C2c3[nH]c4ccccc4c3C[C@H]3C(=O)N(C4CC4)CC(=O)N23)c1 (stereo partly drawn)	none
N#Cc1ccc(OCC(O)CN2CCN(c3ncc(C(F)(F)F)cc3Cl)CC2)cc1 (stereo not drawn)	none
COc1cc(OC)c(C2=NOC(C(=O)O)C2)cc1Cl (stereo not drawn)	none | GRK2 CP2 inactive | FAM quench CP2 inactive
O=C(Cc1ccccc1)Nc1ccc2c(c1)C(=O)N(CC1CCCO1)C2=O (stereo not drawn)	GRK2 aptamer HTS 100.0 (not shown: Neddyl block) | GRK2 CP1 inactive | FAM quench CP1 inactive
COC(CNC(=O)CN1CCN(Cc2ccc(F)cc2Cl)C1=O)OC	none | GRK2 CP1 inactive | FAM quench CP1 inactive
COCCCN1C(=O)C(CC(=O)NCc2cccc3ccccc23)CC(C(=O)N2CCCCCC2)=C1C (stereo not drawn)	none (no result: GRK2 aptamer HTS, H9c2 protect, HDAC3 inhib)
Cc1ccc(S(=O)(=O)Cc2nc3ccccc3c(=O)[nH]2)cc1	none
COc1ccc(-c2cnnc(N/N=C/c3ccc(O)c(OC)c3)n2)cc1	none
O=C(C[n+]1cccc(C(=O)N/N=C/c2ccc(Br)cc2)c1)c1ccccc1	GRK2 aptamer HTS 89 | GRK2 CP1 inactive | FAM quench CP1 inactive
CCOc1ccc(CNC(=S)N/N=C\c2ccc([N+](=O)[O-])cc2)cc1	GRK2 aptamer HTS 64.0 | GRK2 CP1 inactive | FAM quench CP1 inactive
CCOC(=O)c1cc(CN2CCOCC2)oc1-c1ccccc1	GRK2 aptamer HTS 69.0 | GRK2 CP1 inactive | FAM quench CP1 inactive
NC(=O)C[C@H](N)c1cn([C@@H](CC(N)=O)C(=O)N2CCNCC2)nn1	GRK2 aptamer HTS 49.0 | GRK2 CP1 inactive | FAM quench CP1 inactive
Cc1ccc(NC(=O)CC(C)S(=O)(=O)c2ccc3c(c2)NC(=O)CO3)c(Cl)c1 (stereo not drawn)	none | GRK2 CP2 inactive | FAM quench CP2 inactive
CCOC(=O)N1CCN(C(=O)c2cc3n(n2)C(C(F)(F)F)CC(c2ccc4c(c2)OCO4)N3)CC1 (stereo not drawn)	none
COc1cc(C(=O)Nc2nnc(CC(C)C)s2)c([N+](=O)[O-])cc1OC	none
COc1cc(/C=C(/C#N)c2ccccc2)ccc1Oc1ccc([N+](=O)[O-])cn1	none
COc1ccc(NC(=S)NCc2cccs2)cc1	GRK2 aptamer HTS 62.0 | GRK2 CP1 inactive | FAM quench CP1 inactive
CCCN(CC(=O)Nc1ccccc1C)C(=O)Cc1c[nH]c2ccccc12	none (no result: GRK2 aptamer HTS, HDAC3 inhib)
NS(=O)(=O)c1ccc(NS(=O)(=O)c2ccc(NC(=O)c3ccc(-c4ccccc4)cc3)cc2)cc1	GRK2 aptamer HTS 41 | GRK2 CP1 inactive | FAM quench CP1 inactive
Cc1[nH]nc2c1/C(=N\O)CCC2	none | GRK2 CP1 inactive | FAM quench CP1 inactive
O=[N+]([O-])c1ccc(N2CCN(c3cccc(Cl)c3)CC2)nc1	none | GRK2 CP1 inactive | FAM quench CP1 inactive
COc1ccc(S(=O)(=O)CCC(=O)N(C)c2ccc(OC)cc2OC)cc1	none | GRK2 CP2 inactive | FAM quench CP2 inactive
O=C(O)C1CC(c2ccccc2)=NO1 (stereo not drawn)	none | GRK2 CP2 inactive | FAM quench CP2 inactive
C/C(CCc1ccco1)=N/NC(=O)CCC(=O)Nc1ccc(Br)cc1	none
O=C(Nc1cccc([N+](=O)[O-])c1)C1CC(=O)N(C2CCCCC2)C1 (stereo not drawn)	none
O=c1cc[nH]c2ccc(OC(F)(F)F)cc12	GRK2 aptamer HTS 86 (no result: HDAC3 inhib) | GRK2 CP1 inactive | FAM quench CP1 inactive
N#Cc1c2ccc([N+](=O)[O-])cc2[n+]([O-])n1-c1ccccc1	none
CC(C)c1ccc(NC(=S)NCc2cccs2)cc1	none
CC(C)(C)Cc1nnc(NS(=O)(=O)c2ccc([N+](=O)[O-])cc2)s1	GRK2 aptamer HTS 57 | GRK2 CP1 inactive | FAM quench CP1 inactive
Cc1noc(C)c1NC(=O)Nc1ccc2c(c1)C(=O)N([C@@H](C)CO)C[C@@H](C)[C@H](CN(C)C(=O)Nc1cccc3ccccc13)OCCCC[C@H](C)O2	none (no result: GRK2 aptamer HTS, HDAC3 inhib)
Cc1ccc(C(=O)Oc2ccc3ccc(=O)oc3c2)cc1	none (not shown: Neddyl block)
COc1cccc(N2CCN(C(=O)c3c(C)nn(-c4ccccc4)c3C)CC2)c1	none
COC(=O)NCc1ccc(S(=O)(=O)N2CCOCC2)cc1	GRK2 aptamer HTS 72.0 | GRK2 CP1 inactive | FAM quench CP1 inactive
Cc1cnc(C(=O)N2CCN(S(=O)(=O)c3ccc(F)c(F)c3F)CC2)cn1	none
CCOC(=O)C1CCN(C(c2cc3ccc(C)c(C)c3[nH]c2=O)c2nnnn2C2CCCCC2)CC1 (stereo not drawn)	none
COc1ccc(C(C(=O)NCc2ccccc2)n2c(-c3ccccn3)nc3ccccc32)cc1 (stereo not drawn)	none (no result: GRK2 aptamer HTS, H9c2 protect, HDAC3 inhib)
Cc1c(C(=O)OC(C)C)sc(N)c1C(=O)OC(C)C	GRK2 aptamer HTS 70 | GRK2 CP2 inactive | FAM quench CP2 inactive
O=C(O)C1C2C=CC(CC2)C1C(=O)O (stereo not drawn)	GRK2 aptamer HTS 60 | GRK2 CP1 52 | Aptamer quench 1 inactive | FAM quench CP1 inactive
O=S(=O)(c1ccccc1OC(F)(F)F)N1CCN(c2ccnc3cc(Cl)ccc23)CC1	GRK2 aptamer HTS 77 | GRK2 CP2 inactive | FAM quench CP2 inactive
O=C(COC(=O)Cc1ccc(Cl)c(Cl)c1)NCc1ccco1	none (no result: HDAC3 inhib) | GRK2 CP1 inactive | FAM quench CP1 inactive
CCOc1ccc(C2C(C#N)=C(N)Oc3cc(O)ccc32)cc1OCC (stereo not drawn)	none
CC(C)C(=O)c1c(C(C)C)nn2ccccc12	none | GRK2 CP1 inactive | FAM quench CP1 inactive
